Measured values from PubChem BioAssay AID1159580 (chemical genetic matrix, 2015).
Several values for one entry are separate records, joined by “and”; a condition that tells them apart may be missing. Equal values may be shown once. The whole screen tested about 5,500 compounds, of which about 2,000 (36%) were called active. Not shown: some 18% with an inconclusive outcome. Rule as the data show it: active = normalized growth mostly below about 0.91 (no sharp cut-off); inconclusive = no clear call, values can overlap the other calls; inactive = mostly above about 0.92. This is one part of the list.

Assay: chemical genetic growth profiling, strain panel (AID 1159580);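 also: tested at 20 µM; growth read once vehicle control cultures reached saturation at 30 °C; 1 = growth at the plate median or of vehicle wells; lower values mean less growth of the strain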
Conditions: S. cerevisiae deletion strains, growth OD

Measured: normalized growth

Nc1nc(=S)c2[nH]cnc2[nH]1
inactive: locus YAL013W, strain DEP1, hits give low values 1.01 | locus YAL021C, strain ccr4, hits give low values 0.946 | locus YAL026C, strain drs2, hits give low values 0.971 | locus YAL030W, strain snc1, hits give low values 0.975 | locus YBL061C, strain skt5, hits give low values 0.988 | locus YBR009C, strain hhf1, hits give low values 1.03 | locus YBR021W, strain FUR4, hits give low values 0.999 | locus YBR023C, strain chs3, hits give low values 0.969 | locus YBR171W, strain sec66, hits give low values 0.974 | locus YBR229C, strain ROT2, hits give low values 1 | locus YBR231C, strain swc5, hits give low values 1.03 | locus YBR279W, strain paf1, hits give low values 0.973 | locus YCL011C, strain gbp2, hits give low values 0.971 | locus YCL016C, strain dcc1, hits give low values 0.947 | locus YCL029C, strain bik1, hits give low values 1.01 | locus YCL061C, strain MRC1, hits give low values 0.993 | locus YCL069W, strain vba3, hits give low values 0.976 | locus YCR088W, strain abp1, hits give low values 0.98 | locus YDL005C, strain med2, hits give low values 0.965 | locus YDL035C, strain GPR1, hits give low values 1.02 | locus YDL040C, strain nat1, hits give low values 0.982 | locus YDL074C, strain BRE1, hits give low values 1.01 | locus YDL101C, strain DUN1, hits give low values 1.01 | locus YDL134C, strain PPH21, hits give low values 1.01 | locus YDL185W, strain tfp1, hits give low values 0.996 | locus YDL192W, strain arf1, hits give low values 1.01 | locus YDR001C, strain nth1, hits give low values 0.982 | locus YDR069C, strain doa4, hits give low values 0.982 | locus YDR101C, strain arx1, hits give low values 0.986 | locus YDR137W, strain rgp1, hits give low values 0.967 | locus YDR150W, strain NUM1, hits give low values 1.01 | locus YDR159W, strain sac3, hits give low values 0.957 | locus YDR162C, strain NBP2, hits give low values 1.02 | locus YDR195W, strain ref2 0.988 | locus YDR297W, strain sur2, hits give low values 1 | locus YDR318W, strain mcm21, hits give low values 1 | locus YDR334W, strain swr1, hits give low values 0.962 | locus YDR335W, strain msn5, hits give low values 0.98 | locus YDR388W, hits give low values 0.998 | locus YDR392W, strain spt3, hits give low values 0.859 | locus YDR502C, strain sam2, hits give low values 1 | locus YEL003W, strain gim4, hits give low values 0.988 | locus YEL037C, strain rad23, hits give low values 0.973 | locus YEL061C, strain CIN8 (second series), hits give low values 0.975 | locus YEL061C, strain CIN8, hits give low values 1.01 | locus YER015W, strain faa2, hits give low values 0.983 | locus YER016W, strain bim1, hits give low values 0.942 | locus YER110C, hits give low values 1 | locus YER111C, strain swi4, hits give low values 0.959 | locus YER155C, strain BEM2 (second series), hits give low values 1 | locus YER155C, strain BEM2, hits give low values 1.02 | locus YER167W, strain BCK2, hits give low values 1.01 | locus YFR010W, strain ubp6, hits give low values 1 | locus YGL078C, strain dbp3, hits give low values 0.997 | locus YGL086W, strain mad1, hits give low values 0.997 | locus YGL167C, strain pmr1, hits give low values 0.979 | locus YGL173C, strain kem1, hits give low values 0.98 | locus YGL227W, strain vid30, hits give low values 0.973 | locus YGL240W, strain doc1, hits give low values 1.01 | locus YGL248W, strain PDE1, hits give low values 1.01 | locus YGL253W, strain hxk2, hits give low values 0.961 | locus YGR078C, strain PAC10, hits give low values 0.988 | locus YGR135W, strain pre9, hits give low values 0.998 | locus YGR229C, strain SMI1, hits give low values 0.99 | locus YGR252W, strain gcn5, hits give low values 0.981 | locus YHR013C, strain ard1, hits give low values 0.93 | locus YHR027C, strain rpn1, hits give low values 0.99 | locus YHR030C, strain SLT2, hits give low values 1.02 and 0.978 | locus YHR079C, strain IRE1 (second series), hits give low values 1 | locus YHR079C, strain IRE1, hits give low values 0.998 | locus YHR094C, strain hxt1, hits give low values 0.998 | locus YHR129C, strain ARP1, hits give low values 1.01 | locus YHR142W, strain chs7, hits give low values 0.945 | locus YHR200W, strain rpn10, hits give low values 0.998 | locus YIL066C, strain RNR3, hits give low values 1.01 | locus YIL073C, strain SPO22, hits give low values 1.04 | locus YIL125W, strain kgd1, hits give low values 0.995 | locus YIR030C, strain dcg1, hits give low values 1 | locus YJL092W, strain hpr5, hits give low values 0.991 | locus YJL095W, strain BCK1 (second series), hits give low values 0.964 | locus YJL095W, strain BCK1, hits give low values 1.02 and 0.979 | locus YJL115W, strain asf1, hits give low values 0.972 | locus YJL129C, strain trk1, hits give low values 0.936 | locus YJL134W, strain LCB3, hits give low values 1 | locus YJL154C, strain vps35, hits give low values 0.971 | locus YJL164C, strain tpk1, hits give low values 0.998 | locus YJL166W, strain qcr8, hits give low values 1.01 | locus YJL168C, strain set2, hits give low values 0.995 | locus YJL187C, strain SWE1 (second series), hits give low values 1.01 | locus YJL187C, strain SWE1, hits give low values 0.981 | locus YJR043C, strain POL32, hits give low values 1.01 | locus YJR066W, strain TOR1, hits give low values 0.949
